This is a sample that favours compounds with a hit; in the whole collection about 8.2% have one here.
ELG1 DNA repair – ELG1-dependent DNA repair inhibition. Potency, µM (top dose mostly 46.1 µM), for the others: at the top dose activity change, negative = inhibition, most hits filed as inhibitors. HEK293T ELG1-luciferase reporter, luminescence, 16 h; DNA damage induced by 5-fluorouridine. 330,000 compounds, 2.3% hits; further: on the % scale 0 is the no-effect control and ±100 the full control effect; nearly all actives have a fitted effect of over 55% in size
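Cells (2,000 per well) received 5-fluorouridine plus test compound or DMSO and were incubated 16 hr at 37 °C, 5% CO2. Luciferase activity was read by luminescence 30 min after ONE-Glo addition; signal suppression marked inhibition of damage-induced ELG1 function.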
KB-V1 cytotox – KB-V1 MDR subline cytotoxicity | KB-V1 MDR cells viability, CellTiter-Glo, 72 h | Potency, µM (highest dose often 46.1 µM), usual class: cytotoxic | 400,000 compounds, 3.4% hits; further: on the % scale 0 is the no-effect control and ±100 the full control effect; nearly all actives have a fitted effect of over 60% in size
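Readout: CellTiter-Glo luminescence, 10 min after addition. Cells: KB-V1 MDR subline, 72 h at 37 degrees C with compound. Analysis: corrected, normalized data fitted to concentration-effect curves.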
SW480 rereplic – inducers of DNA re-replication in SW480 colon cancer cells; AID 624297; Potency, µM (top dose mostly 46.1 µM), for the others: top-dose re-replication activation, hits mostly activators; 340,000 compounds, 1.8% hits; SW480 DNA re-replication, Hoechst DNA content imaging, 48 h; further: % of control where 0% means no effect; nearly all actives have a fitted effect of over 55% in size
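DNA re-replication was detected as more nuclei of elevated Hoechst intensity after 48 hr exposure to compound (23 nL pinned per well of 250 cells).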
MCF10A rereplic – DNA re-replication induction in MCF 10a cells. MCF 10A DNA re-replication, Hoechst nuclear intensity, 48 h. AID 624296. 350,000 compounds, 2.9% hits. Potency, µM (series often up to 46.1 µM), without a hit: top-dose activity, positive = re-replication, actives largely listed as activators; further: % of control where 0% means no effect; nearly all actives have a fitted effect of over 50% in size
KB-3-1 cytotox – kills parental KB-3-1 adenocarcinoma cells; KB-3-1 viability, CellTiter-Glo ATP luminescence, 72 h; Potency, µM (doses to about 46.1 µM), hits mostly cytotoxic; 400,000 compounds, 1.4% hits; AID 1347075; further: on the % scale 0 is the no-effect control and ±100 the full control effect; nearly all actives have a fitted effect of over 60% in size
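72 h, 37 °C compound treatment of KB-3-1 parental cells; CellTiter-Glo added, 10 min, luminescence read. Data corrected against DMSO-only plates and normalized before curve fitting.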
Starred values were filed as active, the others as inactive; i = inactive; ? = inconclusive; nt = no result shown; ! = not active in a repeat. The call rests on the fitted dose curve; in most records, active means well fitted curve in the direction sought with a large enough effect; inconclusive means small, poorly fitted or top-dose-only effect, or another doubt; inactive means no such curve, though single readings can be large; an effect the other way counts as inactive or inconclusive. Potency means the concentration at half of the fitted maximal effect.

SMILES	ELG1 DNA repair	KB-V1 cytotox	SW480 rereplic	MCF10A rereplic	KB-3-1 cytotox
Cc1cccc(NC(=O)/C(C#N)=C/c2cccc([N+](=O)[O-])c2)n1	2%	i	?	21µM*	i
N=c1c2c(n(Cc3ccc(Br)cc3)c3c1CCC3)CCCC2	-5%	i	-2%	?	0.65µM*
Cc1cc(Nc2nc(Cl)c(Cl)cc2Cl)n(-c2ccccc2)n1	-2%	?	26%	?	12µM*
Cc1cc(C)c(NC(=O)CN(C2CCCCC2)C2CCCCC2)c(C)c1	5%	?	1.8µM*	3.7µM*	i
Cc1ccccc1OCCOC(=O)c1c(-c2ccccc2)noc1C	?	?	9.2µM*	?	9.2µM*
Cc1ccc(OCc2ccc(C(=O)Nc3nc4ccccc4n3Cc3ccccc3)o2)c([N+](=O)[O-])c1	?	?	?	13µM*	i
O=S(=O)(Cc1ccccc1)CS(=O)(=O)Cc1ccccc1	nt	i	2%	-19%	i
CCCc1cc(=O)oc2cc(C)cc(OCC(=O)Nc3cccnc3)c12	-24%	i	23µM*	12%	i
O=[N+]([O-])c1cc(Cl)ccc1Nc1nc(Nc2ccc(Cl)cc2[N+](=O)[O-])nc(N2CCOCC2)n1	nt	i	nt	nt	i
O=C(O)CC/C(=N\Nc1ccc(S(=O)(=O)N2CCCC2)cc1[N+](=O)[O-])c1cccs1	21µM*	?	2%	13%	i
COc1cc(NC(=O)c2ccccc2)c(OC)cc1NC(=O)Cc1ccc(Br)cc1	-29%	i	?	12µM*	i
CC(OC(=O)c1c2c(nc3ccccc13)/C(=C\c1ccc3c(c1)OCO3)CCC2)C(=O)Nc1ccc(S(N)(=O)=O)cc1 (centres undefined)	?	i	21µM*	3.3µM*	i
CC(C)c1nc(SCC(=O)Nc2nc3c(s2)CCCC3)c2ccccc2n1	-3%	15µM*	?	?	i
COc1cc(C=C(C#N)C(=O)c2ccccc2)cc(OC)c1OC	nt	i	nt	nt	i
CCOC(=O)N1C(=O)[C@@](c2ccc(Cl)cc2)(C(C)C)N1C(=O)OCC	?	?	?	21µM*	i
O=S(=O)(Nc1cccc2ncccc12)c1cccs1	4.1µM*	?	6.5µM*	16µM*	?
COC(=O)[C@]12CCCCC=C1N(Cc1ccc3c(c1)OCO3)C(=O)[C@H](CC(=O)NCc1cccc3ccccc13)C2	nt	23µM*	nt	nt	?
COc1cc(C(=O)Nc2nc(C)cc(C)n2)cc(OC)c1OC	-3%	i	-8%	-2%	i
Cc1cccc(NC(=O)C2CCN(S(=O)(=O)c3ccc(F)cc3)CC2)c1C	nt	?	nt	nt	i
COc1ccc(C(=O)N/N=C/c2ccc(OC)c(COc3ccc(F)cc3F)c2)cc1	9.2µM*	nt	11%	1%	nt
CN1CCN(CCCNC(=O)c2ccc(/C=C3\Oc4ccccc4N(Cc4ccccc4F)C3=O)cc2)CC1	?	i	6.5µM*	9.2µM*	i
O=C1OCCN1C(=O)[C@H]1[C@H](c2ccc([N+](=O)[O-])cc2)C(c2ccc(F)cc2)=NN1c1ccccc1	?	i	8%	-10%	i
NC(=O)Cc1ccc(C(=O)CSc2nnc(-c3ccncc3)n2C2CC2)s1	3%	i	-12%	-6%	i
CCOC(=O)CNC(=S)n1ncnc1N	-1%	i	5.8µM*	-7%	i
CCCC(=O)NC(c1ccccc1OC)c1ccc2cccnc2c1O (centres undefined)	4.1µM*	?	?	17%	?
SMILES	ELG1 DNA repair	KB-V1 cytotox	SW480 rereplic	MCF10A rereplic	KB-3-1 cytotox
CS(=O)(=O)N(CC(=O)Nc1ccccc1-c1ccccc1)c1ccccc1	-1%	i	-1%	?	i
O=C(NC(=S)Nc1ccccc1Br)C1CCCCC1	?	16µM*	0%	?	i
CC[C@H]1OC(=O)[C@H](C)[C@@H](O[C@H]2C[C@@](C)(OC)[C@@H](O)[C@H](C)O2)C(C)[C@@H](O[C@@H]2O[C@H](C)C[C@H](N(C)C)[C@@H]2O)[C@](C)(OC)C[C@@H](C)C(=O)[C@H](C)[C@@H](O)[C@]1(C)O (some centres undefined)	nt	nt	-1%	-2%	nt
COc1ccc(Cl)c2sc(NC(=O)C3=COCCO3)nc12	?	i	5.2µM*	-3%	i
S=c1[nH]c2ccccc2n1CCc1ccccc1	nt	i	nt	nt	i
OC(c1ccc(F)cc1)c1ncc(-c2ccc3ccccc3c2)[nH]1 (centres undefined)	nt	i	nt	nt	i
C=C1C(=O)[C@]23C[C@H]1CCC2[C@]1(C)C(=O)CC[C@@](C)(C(=O)O)C1C[C@@H]3O (some centres undefined)	nt	i	nt	nt	?
O=c1c2ccccc2nc2sc(Nc3cccc(N4CCNCC4)c3)nn12	nt	i	nt	nt	?
CCOc1cc(NC(=S)Nc2cccc(OC)c2)c(OCC)cc1NC(=O)C(C)C	?	i	8%	2%	i
COc1ccc(OCC(=O)NC2CCCc3ccccc32)cc1 (centres undefined)	?	i	-28%	-3%	i
CCN1CCN(c2ncnc3c2cnn3-c2ccc(C)cc2)CC1	nt	i	nt	nt	i
COc1cc2c(-c3ccc(C)cc3)nc3c(c(C)nn3-c3ccccc3)c2cc1OC	nt	?	nt	nt	i
O=C1C=C(Nc2cccc3cccnc23)c2ccccc2C1=O	?	5.8µM*	7.3µM*	3.7µM*	5.8µM*
COc1cc2nc(=S)n3[nH]c(CCn4nc(C)cc4C)nc3c2cc1OC	?	?	13µM*	3%	?
CN(Cc1ccccc1)C(=O)c1ccc(CSc2nc3cccnc3n2Cc2ccccc2)cc1	nt	i	nt	nt	i
Cc1nc2c3cc(Cl)ccc3n(CCN3CCCCC3)c2s1	-10%	i	15µM*	18µM*	i
CN1CCN(C2Cc3ccccc3Sc3ccc(Cl)cc32)CC1 (centres undefined)	-2%	?	nt	?	i
COc1cccc(N2CCN(CC(=O)Nc3ccc(SC(F)F)cc3)CC2)c1	-27%	i	-1%	4%	i
COc1cc(S(=O)(=O)Nc2ccccc2C)ccc1Cl	0%	i	-5%	1%	i
Cc1cccc(-n2ccnc2SCC(=O)Nc2cccc3ccccc23)c1	nt	i	nt	nt	i
O=C(COc1ccc([N+](=O)[O-])cc1)N/N=C/c1cc([N+](=O)[O-])ccc1N1CCOCC1	18µM*	16µM*	-8%	9%	i

Assay outcomes (PubChem)
